Results: paper PMC3315485, “Probing the Informational and Regulatory Plasticity of a Transcription Factor DNA–Binding Domain”
Numbering of substitutions follows the chain as printed.

Experiments:
Experiment in all cases: MITOMI; MITOMI, 295 K (22 C); buffer, salt and pH not stated in the material; high values mean tight binding
Settings in all cases: protein: ivt; label: fluorescent; dsDNA, one strand shown
MarA wild type (WQR) = biological target: T1, MarA wild type (WQR) (Escherichia coli, UniProt P0ACH5 1-127)
T1 sequence: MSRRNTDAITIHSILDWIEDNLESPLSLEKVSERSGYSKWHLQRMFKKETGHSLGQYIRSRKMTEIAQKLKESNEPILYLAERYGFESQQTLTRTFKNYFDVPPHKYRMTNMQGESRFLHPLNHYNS
Summary of the method: (§1)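 Each fluorescently labelled MarA protein variant, made by in vitro transcription and translation with the RTS E. coli HY kit plus tRNA-lys-bodipy-fl, was tested by MITOMI against 64 synthesized mar binding site variants. Protein and DNA fluorescence were read on Genepix at 295K. Association constants, measured by MITOMI, are reported for each site relative to the highest-affinity site for the same protein variant.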

MarA RQR = biological target: T2, MarA RQR (Escherichia coli, UniProt P0ACH5 1-127, W40R)
T2 sequence: T1 sequence with W40R
Summary of the method: as §1

MarA SAR = biological target: T3, MarA SAR (Escherichia coli, UniProt P0ACH5 1-127, W40S;Q43A)
T3 sequence: T1 sequence with W40S, Q43A
Summary of the method: as §1

MarA TRR = biological target: T4, MarA TRR (Escherichia coli, UniProt P0ACH5 1-127, W40T;Q43R)
T4 sequence: T1 sequence with W40T, Q43R
Summary of the method: as §1

MarA RTR = biological target: T5, MarA RTR (Escherichia coli, UniProt P0ACH5 1-127, W40R;Q43T)
T5 sequence: T1 sequence with W40R, Q43T
Summary of the method: as §1

Row | Sequence | binding signal (MarA wild type (WQR)) | binding signal (MarA RQR) | binding signal (MarA SAR) | binding signal (MarA TRR) | binding signal (MarA RTR)
1 | ATGCTGCGTTTTGCTAAAT | 0.442 Ka relative to the best site of the variant | 0.169 Ka relative to the best site of the variant | 0.521 Ka relative to the best site of the variant | 0.588 Ka relative to the best site of the variant | 
2 | ATGGCTCGTTTTGCTAAAT | 0.35 Ka relative to the best site of the variant | 0.759 Ka relative to the best site of the variant | 0.656 Ka relative to the best site of the variant | 0.362 Ka relative to the best site of the variant | 0.904 Ka relative to the best site of the variant
3 | ATGTGCCGTTTTGCTAAAT | 0.245 Ka relative to the best site of the variant | 0.134 Ka relative to the best site of the variant | 0.236 Ka relative to the best site of the variant | 0.407 Ka relative to the best site of the variant | 0.201 Ka relative to the best site of the variant
4 | ATGCGCCGTTTTGCTAAAT | 0.223 Ka relative to the best site of the variant | 0.154 Ka relative to the best site of the variant | 0.602 Ka relative to the best site of the variant | 0.457 Ka relative to the best site of the variant | 0.178 Ka relative to the best site of the variant
5 | ATGCCTCGTTTTGCTAAAT | 0.454 Ka relative to the best site of the variant | 0.232 Ka relative to the best site of the variant | 0.486 Ka relative to the best site of the variant | 0.474 Ka relative to the best site of the variant | 0.235 Ka relative to the best site of the variant
6 | ATGGAGCGTTTTGCTAAAT | 0.262 Ka relative to the best site of the variant | 0.119 Ka relative to the best site of the variant | 0.506 Ka relative to the best site of the variant | 0.392 Ka relative to the best site of the variant | 0.191 Ka relative to the best site of the variant
7 | ATGTGACGTTTTGCTAAAT | 0.253 Ka relative to the best site of the variant | 0.11 Ka relative to the best site of the variant | 0.165 Ka relative to the best site of the variant | 0.413 Ka relative to the best site of the variant | 0.173 Ka relative to the best site of the variant
8 | ATGGAACGTTTTGCTAAAT | 0.299 Ka relative to the best site of the variant | 0.208 Ka relative to the best site of the variant | 0.646 Ka relative to the best site of the variant | 0.432 Ka relative to the best site of the variant | 0.23 Ka relative to the best site of the variant
9 | ATGCTACGTTTTGCTAAAT | 0.363 Ka relative to the best site of the variant | 0.117 Ka relative to the best site of the variant | 0.491 Ka relative to the best site of the variant | 0.571 Ka relative to the best site of the variant | 0.285 Ka relative to the best site of the variant
10 | ATGACACGTTTTGCTAAAT | 0.709 Ka relative to the best site of the variant | 0.337 Ka relative to the best site of the variant | 0.637 Ka relative to the best site of the variant | 0.369 Ka relative to the best site of the variant | 0.249 Ka relative to the best site of the variant
11 | ATGGGACGTTTTGCTAAAT | 0.34 Ka relative to the best site of the variant | 0.136 Ka relative to the best site of the variant | 0.498 Ka relative to the best site of the variant | 0.361 Ka relative to the best site of the variant | 
12 | ATGGTGCGTTTTGCTAAAT | 0.304 Ka relative to the best site of the variant | 0.115 Ka relative to the best site of the variant | 0.784 Ka relative to the best site of the variant | 0.382 Ka relative to the best site of the variant | 0.183 Ka relative to the best site of the variant
13 | ATGTCCCGTTTTGCTAAAT | 0.181 Ka relative to the best site of the variant | 1 Ka relative to the best site of the variant | 0.233 Ka relative to the best site of the variant | 0.399 Ka relative to the best site of the variant | 0.848 Ka relative to the best site of the variant
14 | ATGCATCGTTTTGCTAAAT | 0.317 Ka relative to the best site of the variant | 0.112 Ka relative to the best site of the variant | 0.449 Ka relative to the best site of the variant | 0.422 Ka relative to the best site of the variant | 0.186 Ka relative to the best site of the variant
15 | ATGCCCCGTTTTGCTAAAT | 0.272 Ka relative to the best site of the variant | 0.294 Ka relative to the best site of the variant | 0.492 Ka relative to the best site of the variant | 0.397 Ka relative to the best site of the variant | 0.243 Ka relative to the best site of the variant
16 | ATGAGGCGTTTTGCTAAAT | 0.283 Ka relative to the best site of the variant | 0.103 Ka relative to the best site of the variant | 0.726 Ka relative to the best site of the variant | 0.475 Ka relative to the best site of the variant | 0.212 Ka relative to the best site of the variant

Row | Sequence | binding signal (MarA wild type (WQR)) | binding signal (MarA RQR) | binding signal (MarA SAR) | binding signal (MarA TRR) | binding signal (MarA RTR)
17 | ATGTCTCGTTTTGCTAAAT | 0.301 Ka relative to the best site of the variant | 0.956 Ka relative to the best site of the variant | 0.259 Ka relative to the best site of the variant | 0.462 Ka relative to the best site of the variant | 0.642 Ka relative to the best site of the variant
18 | ATGTGTCGTTTTGCTAAAT | 0.284 Ka relative to the best site of the variant | 0.132 Ka relative to the best site of the variant | 0.282 Ka relative to the best site of the variant | 0.424 Ka relative to the best site of the variant | 0.231 Ka relative to the best site of the variant
19 | ATGGACCGTTTTGCTAAAT | 0.196 Ka relative to the best site of the variant | 0.106 Ka relative to the best site of the variant | 0.573 Ka relative to the best site of the variant | 1 Ka relative to the best site of the variant | 0.154 Ka relative to the best site of the variant
20 | ATGCGACGTTTTGCTAAAT | 0.369 Ka relative to the best site of the variant | 0.148 Ka relative to the best site of the variant | 0.43 Ka relative to the best site of the variant | 0.589 Ka relative to the best site of the variant | 0.24 Ka relative to the best site of the variant
21 | ATGATGCGTTTTGCTAAAT | 0.319 Ka relative to the best site of the variant | 0.106 Ka relative to the best site of the variant | 0.854 Ka relative to the best site of the variant | 0.404 Ka relative to the best site of the variant | 0.243 Ka relative to the best site of the variant
22 | ATGTCGCGTTTTGCTAAAT | 0.426 Ka relative to the best site of the variant | 0.635 Ka relative to the best site of the variant | 0.219 Ka relative to the best site of the variant | 0.463 Ka relative to the best site of the variant | 0.353 Ka relative to the best site of the variant
23 | ATGATACGTTTTGCTAAAT | 0.279 Ka relative to the best site of the variant | 0.108 Ka relative to the best site of the variant | 0.962 Ka relative to the best site of the variant | 0.498 Ka relative to the best site of the variant | 0.208 Ka relative to the best site of the variant
24 | ATGTGGCGTTTTGCTAAAT | 0.242 Ka relative to the best site of the variant | 0.105 Ka relative to the best site of the variant | 0.152 Ka relative to the best site of the variant | 0.493 Ka relative to the best site of the variant | 0.165 Ka relative to the best site of the variant
25 | ATGACTCGTTTTGCTAAAT | 0.378 Ka relative to the best site of the variant | 0.586 Ka relative to the best site of the variant | 0.657 Ka relative to the best site of the variant | 0.382 Ka relative to the best site of the variant | 0.469 Ka relative to the best site of the variant
26 | ATGTTGCGTTTTGCTAAAT | 0.405 Ka relative to the best site of the variant | 0.193 Ka relative to the best site of the variant | 0.191 Ka relative to the best site of the variant | 0.665 Ka relative to the best site of the variant | 0.518 Ka relative to the best site of the variant
27 | ATGGTACGTTTTGCTAAAT | 0.294 Ka relative to the best site of the variant | 0.124 Ka relative to the best site of the variant | 0.797 Ka relative to the best site of the variant | 0.39 Ka relative to the best site of the variant | 0.222 Ka relative to the best site of the variant
28 | ATGGTTCGTTTTGCTAAAT | 0.203 Ka relative to the best site of the variant | 0.13 Ka relative to the best site of the variant | 0.805 Ka relative to the best site of the variant | 0.368 Ka relative to the best site of the variant | 0.189 Ka relative to the best site of the variant
29 | ATGCTTCGTTTTGCTAAAT | 0.341 Ka relative to the best site of the variant | 0.157 Ka relative to the best site of the variant | 0.508 Ka relative to the best site of the variant | 0.576 Ka relative to the best site of the variant | 0.723 Ka relative to the best site of the variant
30 | ATGCCACGTTTTGCTAAAT | 0.646 Ka relative to the best site of the variant | 0.243 Ka relative to the best site of the variant | 0.379 Ka relative to the best site of the variant | 0.497 Ka relative to the best site of the variant | 0.223 Ka relative to the best site of the variant
31 | ATGATCCGTTTTGCTAAAT | 0.22 Ka relative to the best site of the variant | 0.117 Ka relative to the best site of the variant | 0.872 Ka relative to the best site of the variant | 0.466 Ka relative to the best site of the variant | 0.175 Ka relative to the best site of the variant
32 | ATGAACCGTTTTGCTAAAT | 0.224 Ka relative to the best site of the variant | 0.104 Ka relative to the best site of the variant | 0.776 Ka relative to the best site of the variant | 0.379 Ka relative to the best site of the variant | 0.204 Ka relative to the best site of the variant
